Laboratory results as given in PubChem BioAssay (NCI).
The panel holds about 83,000 compounds, 20% with a hit somewhere; the sample as a whole holds those more often.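 In brief: 96-well plates, 48 h treatment, single concentration, percent growth endpoint.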 Calls of active or inactive are those of the source. The calls were made as follows: active = growth percent below 10; inactive = the rest.

What was measured:
Assay in all cases: NCI-60 one-dose screen, 48 h (100 = growth as untreated, 0 = no growth, -100 = all killed)
Conditions in all cases: 10 µM unless noted
[1] = test system: DU-145 prostate
[2] = test system: K-562 leukemia
[3] = test system: MALME-3M melanoma
[4] = test system: MDA-MB-231 breast
[5] = test system: RXF 393 renal
[6] = test system: SF-268 CNS
[7] = test system: SF-295 CNS
[8] = test system: UACC-257 melanoma
[9] = test system: M14 melanoma

SMILES	growth [1]	growth [2]	growth [3]	growth [4]	growth [5]	growth [6]	growth [7]	growth [8]	growth [9]
CCOc1ccc(Nc2nc(-c3c(C)nc4ncccn34)cs2)cc1	0.86% (active)	4.04% (active)	52.8% (inactive)	-12.5% (active)	-1.2% (active)	28.4% (inactive)	17.1% (inactive)	78.8% (inactive)	21.1% (inactive)
O=C(CN1CCOCC1)Nc1ccc(Cn2nnc3c2C(=O)c2nnn(Cc4ccc(NC(=O)CN5CCOCC5)cc4)c2C3=O)cc1	-76.7% (active)	0.148% (active)	-81.6% (active)	-9.32% (active)	-18.7% (active)	-5.75% (active)	-44.9% (active)	-95.2% (active)	-90.4% (active)
O=c1ccc2cc3ccccc3cc2[nH]1	100% (inactive)	57.6% (inactive)	112% (inactive)	101% (inactive)	93.7% (inactive)	75.5% (inactive)	95.4% (inactive)	96.5% (inactive)	101% (inactive)
O=C(CN1CCN(c2cc3c(cc2F)c(=O)c(C(=O)O)cn3C2CC2)CC1)Nc1nc(-c2ccccc2)cs1	79.7% (inactive)	64.5% (inactive)	89.8% (inactive)	95.5% (inactive)	78.2% (inactive)	83.9% (inactive)	69.9% (inactive)	65.2% (inactive)	76% (inactive)
CCCCCCCCCCCCCC(=O)C(C)N (centres undefined)	7.93% (active)	-44.3% (active)	77.8% (inactive)	-54.1% (active)	28% (inactive)	37.7% (inactive)	56.3% (inactive)	91.6% (inactive)	63.7% (inactive)
COc1ccc(CN(c2ccc(C)cc2)C2OC(=O)c3ccccc32)cc1OC (centres undefined)	115% (inactive)	99.6% (inactive)	104% (inactive)	117% (inactive)	104% (inactive)	113% (inactive)	100% (inactive)	95% (inactive)	110% (inactive)
COc1ccccc1N1CCN(CCn2c(=O)c3c(c4ccccc4n3C)n(C)c2=O)CC1	107% (inactive)	100% (inactive)	110% (inactive)	90.4% (inactive)	101% (inactive)	96.2% (inactive)	97.8% (inactive)	90.6% (inactive)	98.8% (inactive)
COc1ccc(CNc2nccnn2)cc1	112% (inactive)	96.2% (inactive)	100% (inactive)	106% (inactive)	88.1% (inactive)	103% (inactive)	101% (inactive)	107% (inactive)	96% (inactive)
Cc1ccccc1CCO	111% (inactive)	114% (inactive)	92.5% (inactive)	110% (inactive)	104% (inactive)	101% (inactive)	99.6% (inactive)	89.4% (inactive)	98.3% (inactive)
NC1=CC(=O)C(=O)c2ccccc21	102% (inactive)	71% (inactive)	45.7% (inactive)	77.5% (inactive)	100% (inactive)	93.3% (inactive)	80.7% (inactive)	51.5% (inactive)	68.1% (inactive)
CCN(CC)CCC(=O)Nc1ccc(Cn2nnc3c2C(=O)c2nnn(Cc4ccc(NC(=O)CCN(CC)CC)cc4)c2C3=O)cc1	-92.6% (active)	2.02% (active)	-79.5% (active)	-5.66% (active)	19.9% (inactive)	-38.1% (active)	-57.2% (active)	-56.1% (active)	-16.3% (active)
CC1=C(NCCN2CCCC2)C(=O)c2c(OCc3ccc(C(F)(F)F)cc3)cccc2C1=O	92.1% (inactive)	-14.8% (active)	104% (inactive)	81.4% (inactive)	88.5% (inactive)	77.1% (inactive)	76.7% (inactive)	65.1% (inactive)	-82.2% (active)
CCOC(=O)CC(=O)c1c(C)cc(C)cc1C	110% (inactive)	112% (inactive)	113% (inactive)	103% (inactive)	100% (inactive)	107% (inactive)	103% (inactive)	112% (inactive)	99.6% (inactive)
COc1ccc(C2Nc3ccccc3-n3cccc32)cc1 (centres undefined)	111% (inactive)	105% (inactive)	100% (inactive)	78.7% (inactive)	111% (inactive)	98.7% (inactive)	92.4% (inactive)	98.9% (inactive)	99.3% (inactive)
Clc1ccc(-c2nnc(COc3ccccc3Cl)o2)cc1	95.6% (inactive)	74.7% (inactive)	72.4% (inactive)	67.4% (inactive)	46.9% (inactive)	75.5% (inactive)	89.8% (inactive)	80.6% (inactive)	76.4% (inactive)
CS(=O)(CCCCN=C=S)=NC(=O)c1c(F)c(F)c(F)c(F)c1F (centres undefined)	91.1% (inactive)	60.8% (inactive)	58.7% (inactive)	91.8% (inactive)	94.2% (inactive)	101% (inactive)	97.8% (inactive)	83.5% (inactive)	98.4% (inactive)
Cc1nc2nc(N)nc(N)c2nc1C	110% (inactive)	100% (inactive)	99.9% (inactive)	94% (inactive)	105% (inactive)	98.5% (inactive)	90.5% (inactive)	96.2% (inactive)	90.9% (inactive)
CCN(C(=O)CN1CCN(c2cc3c(cc2F)c(=O)c(C(=O)O)cn3C2CC2)CC1)c1nc(-c2ccc(OC)cc2)cs1	35.7% (inactive)	32.5% (inactive)	66.1% (inactive)	68.5% (inactive)	74.9% (inactive)	59.8% (inactive)	94.6% (inactive)	43.1% (inactive)	48.7% (inactive)

SMILES	growth [1]	growth [2]	growth [3]	growth [4]	growth [5]	growth [6]	growth [7]	growth [8]	growth [9]
O=C(O)c1c([N+](=O)[O-])cnc2ccccc12	116% (inactive)	112% (inactive)	88.4% (inactive)	107% (inactive)	110% (inactive)	104% (inactive)	102% (inactive)	97.1% (inactive)	93.5% (inactive)
CC(=O)C1=C(O)C=C2Oc3c(C(=O)/C=C/c4ccccc4)c(O)c(C)c(O)c3[C@]2(C)C1=O	57% (inactive)	24.9% (inactive)	74.2% (inactive)	61.2% (inactive)	62.9% (inactive)	35.2% (inactive)	19.5% (inactive)	44.5% (inactive)	36.1% (inactive)
c1ccc(-c2nc(N3CCOCC3)c3c4c(sc3n2)CCCCC4)nc1	71.5% (inactive)	58% (inactive)	32.6% (inactive)	60.4% (inactive)	55.4% (inactive)	65.5% (inactive)	49.2% (inactive)	75.7% (inactive)	67.6% (inactive)
O=C(Nc1ccc(Nc2cc(Nc3ccccc3)ncn2)cc1)Nc1cc(C(F)(F)F)ccc1F	65.7% (inactive)	56.1% (inactive)	85.9% (inactive)	56.9% (inactive)	61.2% (inactive)	94.6% (inactive)	84.2% (inactive)	73.6% (inactive)	57.4% (inactive)
COc1c(C2CC(=O)Nc3c2cnn3Cc2ccco2)cc2c(c1OC)OCO2 (centres undefined)	5.85% (active)	5.69% (active)	55.7% (inactive)	16% (inactive)	-30% (active)	34.1% (inactive)	-20.6% (active)	68.4% (inactive)	9.85% (active)
CC1=C(NCCN2CCCC2)C(=O)c2c(OCc3ccc(F)c(Cl)c3)cccc2C1=O	84.3% (inactive)	17% (inactive)	44.3% (inactive)	59.1% (inactive)	71.8% (inactive)	70.5% (inactive)	45.6% (inactive)	-63.9% (active)	-73.7% (active)
COc1ccc(C(=O)c2sc3nc(-c4ccccc4OC)ccc3c2N)cc1OC	70.1% (inactive)	25.1% (inactive)	90.6% (inactive)	64% (inactive)	55.8% (inactive)	64.7% (inactive)	47.9% (inactive)	86.6% (inactive)	50% (inactive)
CS(=O)CCCCCN=C=S (centres undefined)	9.76% (active)	-0.259% (active)	-11.5% (active)	9.17% (active)	-34.7% (active)	8.94% (active)	51% (inactive)	-6.89% (active)	8.73% (active)
CCCC(=O)Oc1ccc(/C(=C(/CC)Cc2ccccc2)c2ccc(OCCN3CCCC3)cc2)cc1	87% (inactive)	2.42% (active)	91.4% (inactive)	78.2% (inactive)	68.2% (inactive)	67.4% (inactive)	100% (inactive)	87.6% (inactive)	63.9% (inactive)
COc1ccc(-c2cc(=O)[nH]c3c(OC)c4ccccc4c(OC)c23)cc1	2.29% (active)	8.05% (active)	51.3% (inactive)	35.6% (inactive)	9.4% (active)	34.8% (inactive)	8.09% (active)	73.8% (inactive)	1.54% (active)
CC/C(Cc1ccccc1)=C(\c1ccc(OCCN2CCCC2)cc1)c1ccc(OC(C)=O)cc1	95.6% (inactive)	3.2% (active)	94.7% (inactive)	99.6% (inactive)	65% (inactive)	76% (inactive)	99.6% (inactive)	93.9% (inactive)	75.1% (inactive)
COc1ccc(-c2cc(/C=C3\C(=O)Nc4ccc(Cl)cc43)[nH]n2)cc1	72.6% (inactive)	24% (inactive)	33.4% (inactive)	73.9% (inactive)	51% (inactive)	66.3% (inactive)	47% (inactive)	51.7% (inactive)	44.7% (inactive)
O=C(C[C@@H](C(=O)NCc1cccc(C(F)(F)F)c1)N1C(=O)[C@@H](N2C(=O)OC[C@@H]2c2ccccc2)[C@H]1/C=C/c1ccccc1)NC1CCN(Cc2ccccc2)CC1	67.2% (inactive)	-51% (active)	-17.1% (active)	64.3% (inactive)	74.4% (inactive)	57.9% (inactive)	102% (inactive)	77.4% (inactive)	83.2% (inactive)
COc1ccc(-c2cnoc2-c2cc(OC)c3c(c2)OCCO3)cc1	-9.77% (active)	6.93% (active)	62.8% (inactive)	-23.8% (active)	32.3% (inactive)	19.9% (inactive)	9.28% (active)	69.7% (inactive)	7.58% (active)
O=C(CO[N+](=O)[O-])Nc1ccc(C(=O)/C=C/c2ccc3c(c2)OCO3)cc1	96.7% (inactive)	59.1% (inactive)	116% (inactive)	87.4% (inactive)	107% (inactive)	82.4% (inactive)	74.6% (inactive)	92.9% (inactive)	81.8% (inactive)
COc1cnc2c(c1)C(=O)c1c-2n(CCCN2CCNCC2)c(=O)c2cc([N+](=O)[O-])ccc12	-85.1% (active)	-50.1% (active)	-71.4% (active)	-77.4% (active)	0.0319% (active)	-66.6% (active)	-14.7% (active)	46.3% (inactive)	-83.1% (active)
C=C1CCC2C3(C)COC(c4ccccc4Br)OC3CCC2(C)C1C/C=C1/C(=O)OCC1OC(C)=O (centres undefined)	21.4% (inactive)	-43% (active)	-44.6% (active)	-37.1% (active)	-57.2% (active)	-13.4% (active)	27.6% (inactive)	-41.6% (active)	-36.7% (active)
COc1cc(OC)c(/C=C/S(=O)(=O)Cc2cnc(OC)c(N)c2)c(OC)c1	1.99% (active)	9.4% (active)	67.3% (inactive)	11.9% (inactive)	45.5% (inactive)	38% (inactive)	2.57% (active)	62.4% (inactive)	10.1% (inactive)
